# Data reported in PubChem BioAssay (NCI).
# This is part of a sample that, as a whole, favours compounds with a hit. Of some 79,000 tested, about 15% had one in any assay. A number with no mark means an inactive call. The source made the active and inactive calls. Cut-off read from the data, not from the text of the source: active = growth inhibition above about 70%; inactive = the rest.
# Tests used:
# [1] = NCI Yeast Anticancer Drug Screen. Data for the rad52 strain (AID 147);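 note: 0% = growth of vehicle-treated control cultures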; conditions: S. cerevisiae rad52 mutant growth inhibition, hits give high values
# Method in brief: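 Inhibition of yeast growth, referenced to vehicle controls, was the measured output for a strain with defective DNA damage repair.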
# [2] = NCI Yeast Anticancer Drug Screen. Data for the wt1 strain (AID 149);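 note: 0% = growth of vehicle-treated wt1 cultures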; conditions: S. cerevisiae wt1 strain (SPY 50644) growth inhibition, hits give high values
# Method in brief: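 Yeast wt1 strain exposed to compounds; growth inhibition measured relative to vehicle-treated controls.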
# [3] = NCI Yeast Anticancer Drug Screen. Data for the rad50EPP+ strain (AID 151);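 note: 0% = growth of vehicle-treated control cultures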; conditions: S. cerevisiae rad50 mutant strain, hits give high values
# Method in brief: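 Genetically defined yeast (rad50EPP+, DNA damage repair alteration) is grown with compound, and inhibition of growth is expressed relative to vehicle-treated controls.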
# [4] = NCI Yeast Anticancer Drug Screen. Data for the mgt1 strain (AID 153); conditions: S. cerevisiae mgt1 mutant growth inhibition, hits give high values
# Method in brief: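 In the mgt1 strain, test compounds were added and growth inhibition was determined relative to vehicle-treated controls.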
# [5] = NCI Yeast Anticancer Drug Screen. Data for the rad50 strain (AID 155);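 note: 0% = growth of vehicle-only cultures of the same strain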; conditions: S. cerevisiae rad50 strain growth inhibition, hits give high values
# Method in brief: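 Yeast carrying a defined DNA repair defect were exposed to test compounds, and growth was compared with vehicle-treated controls to give percent inhibition.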
# [6] = NCI Yeast Anticancer Drug Screen. Data for the mec2-1 strain (AID 157); conditions: S. cerevisiae mec2-1 strain, hits give high values
# Method in brief: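 Each compound was tested on mec2-1 yeast, a strain altered in DNA damage repair or cell cycle control. Growth inhibition is reported relative to vehicle.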
# [7] = NCI Yeast Anticancer Drug Screen. Data for the rad14 strain (AID 159);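 note: 0% = growth of vehicle-treated control cultures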; conditions: S. cerevisiae rad14 strain growth inhibition, hits give high values
# Method in brief: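 Yeast cells carrying a defined DNA-repair defect were exposed to compounds, and growth inhibition was calculated relative to vehicle-treated control cultures.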
# [8] = NCI Yeast Anticancer Drug Screen. Data for the sgs1 mgt1 strain (AID 161);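 note: 0% = growth of cultures given vehicle only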; conditions: S. cerevisiae sgs1 mgt1 strain, hits give high values
# Method in brief: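 Genetically altered yeast, compound exposure, growth inhibition relative to vehicle.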
# [9] = NCI Yeast Anticancer Drug Screen. Data for the CLN2oe strain (AID 163);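 note: 0% = growth of vehicle-only control cultures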; conditions: S. cerevisiae CLN2oe strain, hits give high values
# Method in brief: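 First, the altered yeast strain was treated with each compound; second, its growth was measured; finally, inhibition was derived by comparison with vehicle controls.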
# [10] = NCI Yeast Anticancer Drug Screen. Data for the cln2 rad14 strain (AID 165);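 note: 0% = growth equal to vehicle treated cultures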; conditions: S. cerevisiae cln2 rad14 strain, hits give high values
# Method in brief: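 Test compounds were added to cln2 rad14 yeast cultures; inhibition of growth was then determined by comparison with vehicle treatment.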
# [11] = NCI Yeast Anticancer Drug Screen. Data for the bub3 strain (AID 167); conditions: S. cerevisiae bub3 mutant strain, hits give high values
# Method in brief: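 Compounds were applied to a genetically altered yeast strain carrying a cell-cycle control defect. Growth inhibition was scored against vehicle-treated controls.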
# [12] = NCI Yeast Anticancer Drug Screen. Data for the wt2 strain (AID 169);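 note: 0% = growth of vehicle-treated yeast cultures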; conditions: S. cerevisiae wt2 strain growth inhibition, hits give high values
# Method in brief: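 The panel's yeast strains carry defined changes in DNA repair or cell cycle genes. Each strain is grown with compound, and growth loss is scored relative to vehicle.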
# [13] = NCI Yeast Anticancer Drug Screen. Data for the mlh1 strain (AID 171);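 note: 0% = growth of vehicle-treated control cultures of the same strain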; conditions: S. cerevisiae mlh1 strain growth inhibition, hits give high values
# Method in brief: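 Inhibition values reflect reduced yeast growth in the presence of compound, referenced to vehicle controls, using a strain chosen for its alteration in DNA repair or cell cycle control.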
# [14] = NCI Yeast Anticancer Drug Screen. Data for the sgs1 strain (AID 173);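 note: 0% = growth of vehicle-only control cultures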; conditions: S. cerevisiae sgs1 mutant, hits give high values
# Method in brief: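 Vehicle-treated cultures served as reference for growth inhibition of a yeast strain altered in DNA damage repair or cell cycle control after compound exposure.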
# [15] = NCI Yeast Anticancer Drug Screen. Data for the mlh1 rad18 strain (AID 175); conditions: S. cerevisiae mlh1 rad18 strain growth inhibition, hits give high values
# Method in brief: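 Inhibition values reflect reduced growth of mutant yeast versus vehicle-treated controls following compound exposure; the mutations affect DNA damage repair.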
# [16] = NCI Yeast Anticancer Drug Screen. Data for the rad18 strain (AID 177); conditions: S. cerevisiae rad18 mutant growth inhibition, hits give high values
# Method in brief: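 Steps: expose repair-mutant yeast to compound; measure growth; express as inhibition relative to vehicle control.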
# [17] = at 5.0 µM (retest, dose inferred, filed as 0.5)
# [18] = at 50.0 µM (retest, dose inferred, filed as 5.0)
smiles,measurement,setting,value
CCOC(=O)/C(=C\c1ccc(C#N)cc1)C(C)=O,growth inhibition,[1]; at 1.2 µM,-40%
same,growth inhibition,[1]; at 3.7 µM,-32%
same,growth inhibition,[1]; at 11.0 µM,-4%
same,growth inhibition,[1]; at 33.0 µM,86% (active)
same,growth inhibition,[1]; at 100.0 µM,99% (active)
same,growth inhibition,[2]; at 1.2 µM,-15%
same,growth inhibition,[2]; at 3.7 µM,6%
same,growth inhibition,[2]; at 11.0 µM,9%
same,growth inhibition,[2]; at 33.0 µM,84% (active)
same,growth inhibition,[2]; at 100.0 µM,98% (active)
same,growth inhibition,[3]; at 1.2 µM,-8%
same,growth inhibition,[3]; at 3.7 µM,24%
same,growth inhibition,[3]; at 11.0 µM,40%
same,growth inhibition,[3]; at 33.0 µM,84% (active)
same,growth inhibition,[3]; at 100.0 µM,98% (active)
same,growth inhibition,[4]; at 1.2 µM,-23%
same,growth inhibition,[4]; at 3.7 µM,-4%
same,growth inhibition,[4]; at 11.0 µM,38%
same,growth inhibition,[4]; at 33.0 µM,95% (active)
same,growth inhibition,[4]; at 100.0 µM,99% (active)
same,growth inhibition,[5]; at 1.2 µM,-9%
same,growth inhibition,[5]; at 3.7 µM,7%
same,growth inhibition,[5]; [17],36%
same,growth inhibition,[5]; at 11.0 µM,31%
same,growth inhibition,[5]; at 33.0 µM,91% (active)
same,growth inhibition,[5]; [18],94% (active)
same,growth inhibition,[5]; at 50.0 µM,88.8% (active)
same,growth inhibition,[5]; at 100.0 µM,99% (active)
same,growth inhibition,[6]; at 1.2 µM,-36%
same,growth inhibition,[6]; at 3.7 µM,-27%
same,growth inhibition,[6]; [17],-11%
same,growth inhibition,[6]; at 11.0 µM,13%
same,growth inhibition,[6]; at 33.0 µM,92% (active)
same,growth inhibition,[6]; [18],98% (active)
same,growth inhibition,[6]; at 50.0 µM,81.3% (active)
same,growth inhibition,[6]; at 100.0 µM,98% (active)
same,growth inhibition,[7]; at 1.2 µM,-4%
same,growth inhibition,[7]; at 3.7 µM,1%
same,growth inhibition,[7]; at 11.0 µM,15%
same,growth inhibition,[7]; at 33.0 µM,95% (active)
same,growth inhibition,[7]; at 100.0 µM,99% (active)
same,growth inhibition,[8]; [17],25%
same,growth inhibition,[8]; [18],94% (active)
same,growth inhibition,[8]; at 50.0 µM,92% (active)
same,growth inhibition,[9]; at 1.2 µM,-20%
same,growth inhibition,[9]; at 3.7 µM,-27%
same,growth inhibition,[9]; at 11.0 µM,3%
same,growth inhibition,[9]; at 33.0 µM,87% (active)
same,growth inhibition,[9]; at 100.0 µM,99% (active)
same,growth inhibition,[10]; [17],13%
same,growth inhibition,[10]; [18],94% (active)
same,growth inhibition,[10]; at 50.0 µM,38.2%
same,growth inhibition,[11]; at 1.2 µM,1%
same,growth inhibition,[11]; at 3.7 µM,3%
same,growth inhibition,[11]; [17],29%
same,growth inhibition,[11]; at 11.0 µM,58%
same,growth inhibition,[11]; at 33.0 µM,98% (active)
same,growth inhibition,[11]; [18],99% (active)
same,growth inhibition,[11]; at 50.0 µM,81.2% (active)
same,growth inhibition,[11]; at 100.0 µM,99% (active)
same,growth inhibition,[12]; at 1.2 µM,-37%
same,growth inhibition,[12]; at 3.7 µM,-18%
same,growth inhibition,[12]; at 11.0 µM,18%
same,growth inhibition,[12]; at 33.0 µM,93% (active)
same,growth inhibition,[12]; at 100.0 µM,99% (active)
same,growth inhibition,[13]; at 1.2 µM,0%
same,growth inhibition,[13]; at 3.7 µM,26%
same,growth inhibition,[13]; at 11.0 µM,69%
same,growth inhibition,[13]; at 33.0 µM,98% (active)
same,growth inhibition,[13]; at 100.0 µM,98% (active)
same,growth inhibition,[14]; at 1.2 µM,-18%
same,growth inhibition,[14]; at 3.7 µM,-6%
same,growth inhibition,[14]; at 11.0 µM,25%
same,growth inhibition,[14]; at 33.0 µM,93% (active)
same,growth inhibition,[14]; at 100.0 µM,98% (active)
same,growth inhibition,[15]; [17],-9%
same,growth inhibition,[15]; [18],97% (active)
same,growth inhibition,[15]; at 50.0 µM,90% (active)
same,growth inhibition,[16]; at 1.2 µM,-30%
same,growth inhibition,[16]; at 3.7 µM,7%
same,growth inhibition,[16]; at 11.0 µM,23%
same,growth inhibition,[16]; at 33.0 µM,88% (active)
same,growth inhibition,[16]; at 100.0 µM,98% (active)
